The target of experiment [1] is T1, Tyrosine-protein phosphatase non-receptor type substrate 1 (Homo sapiens) + Leukocyte surface antigen CD47 (Homo sapiens) (UniProt P78324+Q08722). Description: CD47-SIRPalpha protein protein interaction - HTRF assay qHTS validation (AID 1347058; active = well fitted curve in the direction sought with a large enough effect in the signal ratio, not every such curve was filed as active; the % refers to the signal ratio; note: series mostly up to about 38 µM). The gist of the method:
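TR-FRET read (Ch1/Ch2 ratio) of soluble extracellular CD47 and Avi-biotinylated SIRPalpha domains in PBS pH 7.4 with 0.05% IGEPAL; 7-point compound titration. Sequential 30 min room-temperature steps; non-biotinylated SIRPalpha as control inhibitor.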

In experiment [2] the target is T1, Tyrosine-protein phosphatase non-receptor type substrate 1 (Homo sapiens) + Leukocyte surface antigen CD47 (Homo sapiens). The experiment is described as follows: CD47-SIRPalpha protein protein interaction - Alpha assay qHTS validation (AID 1347059).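 Note: bead proximity luminescence from CD47 binding SIRPalpha after compound preincubation with SIRPalpha.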 The gist of the method: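 Soluble extracellular domains: Avi-tag biotinylated SIRPalpha (25 nM) preincubated 30 min RT with compound, then 6His-CD47 (12.5 nM) 30 min; Ni-NTA acceptor and streptavidin donor beads (10 ug/mL) 30 min, AlphaScreen read. PBS pH 7.4, 0.05% IGEPAL.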
In general terms: In qHTS, concentration-response curves come from the screen itself.

A short description of experiment [3]: qHTS of pediatric cancer cell lines to identify multiple opportunities for drug repurposing: Primary screen for TC32 cells (AID 1347089). Note: nearly all actives have a fitted effect of over 60% in size. Note: potency is the fitted concentration of half-maximal effect. The gist of the method: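 In the primary qHTS, MIPE compounds were tested at 11 concentrations (0.78 nM to 46 µM) and NPC compounds at 8 (0.59 nM to 46 µM) on TC32 cells for 48 h. CellTiter-Glo luminescence gave viability.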

Experiment [4] in a line: qHTS of pediatric cancer cell lines to identify multiple opportunities for drug repurposing: Primary screen for DAOY cells (AID 1347090). Note: nearly all actives have a fitted effect of over 55% in size. Note: potency is the fitted concentration of half-maximal effect. The method, boiled down:
(§1)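 Eight- or eleven-point concentration series, 48 h treatment at 37 degrees C in growth media; readout CellTiter-Glo luminescence. Potency and efficacy were taken from the concentration-response curves.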

A short description of experiment [5]: qHTS of pediatric cancer cell lines to identify multiple opportunities for drug repurposing: Primary screen for A673 cells (AID 1347092). Note: nearly all actives have a fitted effect of over 45% in size. Note: potency is the fitted concentration of half-maximal effect. The method, boiled down: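 48 h compound exposure, A673, 500-1,000 cells/well, 37 degrees C/5% CO2. MIPE: 11-point, 0.78 nM-46 µM; NPC: 8-point, 0.59 nM-46 µM (final). Readout CellTiter-Glo luminescence after 15 min RT.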

Experiment [6] can be described thus: qHTS of pediatric cancer cell lines to identify multiple opportunities for drug repurposing: Primary screen for SK-N-MC cells (AID 1347093). Note: potency is the fitted concentration of half-maximal effect. The gist of the method:
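Metabolically active cells were quantified by ATP-dependent luminescence (CellTiter-Glo, 15 min at room temperature) following 48 h treatment. Cells had been plated at 500-1,000 per well and settled for 5 h beforehand.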

The nature of experiment [7]: qHTS of pediatric cancer cell lines to identify multiple opportunities for drug repurposing: Primary screen for Saos-2 cells (AID 1347097). Note: nearly all actives have a fitted effect of over 40% in size. Note: potency is the fitted concentration of half-maximal effect. The method, boiled down:
(§2)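 500-1,000 cells/well; 5 h pre-incubation 37 °C/5% CO2; compound pinned; 48 h; CellTiter-Glo, 15 min RT; luminescence. MIPE 11-pt from 0.78 nM, NPC 8-pt from 0.59 nM final. Bortezomib 2.3 µM final as positive control.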

Experiment [8] is described as follows: qHTS of pediatric cancer cell lines to identify multiple opportunities for drug repurposing: Primary screen for SK-N-SH cells (AID 1347098). Note: nearly all actives have a fitted effect of over 65% in size. Note: potency is the fitted concentration of half-maximal effect. The method, boiled down:
(§3)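 Cells (500-1,000/well) rested 5 h, then received compounds for 48 h; metabolically active cells were measured by CellTiter-Glo luminescence. Final concentrations spanned up to 46 µM (MIPE, 11-point) or 0.59 nM-46 µM (NPC, 8-point) in primary screens, 11-point in follow-ups.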

The nature of experiment [9]: qHTS of pediatric cancer cell lines to identify multiple opportunities for drug repurposing: Primary screen for NB1643 cells (AID 1347099). Note: nearly all actives have a fitted effect of over 50% in size. Note: potency is the fitted concentration of half-maximal effect. The gist of the method:
as §2

A short description of experiment [10]: qHTS of pediatric cancer cell lines to identify multiple opportunities for drug repurposing: Primary screen for LAN-5 cells (AID 1347100). Note: potency is the fitted concentration of half-maximal effect. The method, boiled down:
(§4)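 Cells (500-1,000/well) in growth media were settled 5 h at 37 degrees C, then given compounds for 48 h. Viability was read as CellTiter-Glo luminescence. Primary runs used MIPE at 11 points (0.78 nM-46 µM) and NPC at 8 points (0.59 nM-46 µM); follow-ups used 11 points.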

A short description of experiment [11]: qHTS of pediatric cancer cell lines to identify multiple opportunities for drug repurposing: Primary screen for BT-12 cells (AID 1347101). Note: nearly all actives have a fitted effect of over 25% in size. Note: potency is the fitted concentration of half-maximal effect. The gist of the method:
as §3

A short description of experiment [12]: qHTS of pediatric cancer cell lines to identify multiple opportunities for drug repurposing: Primary screen for RD cells (AID 1347104). Note: nearly all actives have a fitted effect of over 55% in size. Note: potency is the fitted concentration of half-maximal effect. The gist of the method: as §2
The nature of experiment [13]: qHTS of pediatric cancer cell lines to identify multiple opportunities for drug repurposing: Primary screen for MG 63 (6-TG R) cells (AID 1347105). Note: nearly all actives have a fitted effect of over 50% in size. Note: potency is the fitted concentration of half-maximal effect. The gist of the method: as §2
The nature of experiment [14]: qHTS of pediatric cancer cell lines to identify multiple opportunities for drug repurposing: Primary screen for SJ-GBM2 cells (AID 1347091). Note: potency is the fitted concentration of half-maximal effect. The gist of the method:
as §1

A short description of experiment [15]: qHTS of pediatric cancer cell lines to identify multiple opportunities for drug repurposing: Primary screen for BT-37 cells (AID 1347094). Note: potency is the fitted concentration of half-maximal effect. The method, boiled down: as §2
Experiment [16] is described as follows: qHTS of pediatric cancer cell lines to identify multiple opportunities for drug repurposing: Primary screen for NB-EBc1 cells (AID 1347095). Note: potency is the fitted concentration of half-maximal effect. The method, boiled down:
as §2

Experiment [17] can be described thus: qHTS of pediatric cancer cell lines to identify multiple opportunities for drug repurposing: Primary screen for U-2 OS cells (AID 1347096). Note: nearly all actives have a fitted effect of over 50% in size. The gist of the method: as §4
A short description of experiment [18]: qHTS of pediatric cancer cell lines to identify multiple opportunities for drug repurposing: Primary screen for Rh18 cells (AID 1347102). Note: nearly all actives have a fitted effect of over 65% in size. Note: potency is the fitted concentration of half-maximal effect. The method, boiled down: as §4
The nature of experiment [19]: qHTS of pediatric cancer cell lines to identify multiple opportunities for drug repurposing: Primary screen for OHS-50 cells (AID 1347103). Note: nearly all actives have a fitted effect of over 40% in size. Note: potency is the fitted concentration of half-maximal effect. The gist of the method: as §3
In experiment [20] the target is Parathyroid hormone/parathyroid hormone-related peptide receptor (Homo sapiens) (UniProt Q03431). The experiment is described as follows: qHTS for PTHR1 Agonists: Optimization Screen against the NCGC LOPAC library (AID 1347079).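 Note: GloSensor cAMP luminescence in HEK-293 GP2 cells expressing human PTHR1 with IBMX.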 The method, boiled down: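 Compounds were tested across a qHTS titration. PTHR1-expressing GP2 cells report cAMP rises via GloSensor luminescence after 1 hr compound exposure at 37C with IBMX present.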

Each structure is given as a SMILES string. Unmarked numbers belong to inactive results. Results filed as inconclusive are left out. The source made the active and inactive calls. Unless noted, calls come from the whole dose curve; as a rule, active = well fitted curve in the direction sought with a large enough effect; inconclusive = small, poorly fitted or top-dose-only effect, or another doubt; inactive = no such curve, though single readings can be large; an effect the other way counts as inactive or inconclusive.

T1 sequence (P78324 whole entry, looked up, the tested form may be a part): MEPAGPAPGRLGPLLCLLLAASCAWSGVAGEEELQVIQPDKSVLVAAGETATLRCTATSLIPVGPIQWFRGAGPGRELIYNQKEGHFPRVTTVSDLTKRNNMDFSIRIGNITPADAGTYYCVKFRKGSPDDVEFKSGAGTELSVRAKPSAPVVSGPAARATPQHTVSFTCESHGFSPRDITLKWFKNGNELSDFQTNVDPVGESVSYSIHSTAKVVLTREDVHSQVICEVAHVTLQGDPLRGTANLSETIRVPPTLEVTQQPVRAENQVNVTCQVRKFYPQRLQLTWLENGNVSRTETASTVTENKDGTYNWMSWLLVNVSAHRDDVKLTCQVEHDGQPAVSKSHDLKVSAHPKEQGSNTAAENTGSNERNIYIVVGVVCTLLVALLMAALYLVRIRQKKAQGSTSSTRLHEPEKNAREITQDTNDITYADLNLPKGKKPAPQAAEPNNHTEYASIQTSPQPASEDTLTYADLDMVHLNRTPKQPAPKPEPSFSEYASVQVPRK
T1 sequence (Q08722 whole entry, looked up, the tested form may be a part): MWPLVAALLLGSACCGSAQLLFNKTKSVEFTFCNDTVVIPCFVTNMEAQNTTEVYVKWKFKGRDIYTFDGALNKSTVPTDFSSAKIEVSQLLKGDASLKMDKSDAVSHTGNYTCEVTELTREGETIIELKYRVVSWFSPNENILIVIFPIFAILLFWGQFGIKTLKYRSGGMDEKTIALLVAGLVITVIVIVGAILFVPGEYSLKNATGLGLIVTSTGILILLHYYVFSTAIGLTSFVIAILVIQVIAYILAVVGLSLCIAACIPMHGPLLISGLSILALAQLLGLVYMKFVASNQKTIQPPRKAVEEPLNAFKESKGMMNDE
Chain of Parathyroid hormone/parathyroid hormone-related peptide receptor (Homo sapiens) (Q03431 whole entry, looked up): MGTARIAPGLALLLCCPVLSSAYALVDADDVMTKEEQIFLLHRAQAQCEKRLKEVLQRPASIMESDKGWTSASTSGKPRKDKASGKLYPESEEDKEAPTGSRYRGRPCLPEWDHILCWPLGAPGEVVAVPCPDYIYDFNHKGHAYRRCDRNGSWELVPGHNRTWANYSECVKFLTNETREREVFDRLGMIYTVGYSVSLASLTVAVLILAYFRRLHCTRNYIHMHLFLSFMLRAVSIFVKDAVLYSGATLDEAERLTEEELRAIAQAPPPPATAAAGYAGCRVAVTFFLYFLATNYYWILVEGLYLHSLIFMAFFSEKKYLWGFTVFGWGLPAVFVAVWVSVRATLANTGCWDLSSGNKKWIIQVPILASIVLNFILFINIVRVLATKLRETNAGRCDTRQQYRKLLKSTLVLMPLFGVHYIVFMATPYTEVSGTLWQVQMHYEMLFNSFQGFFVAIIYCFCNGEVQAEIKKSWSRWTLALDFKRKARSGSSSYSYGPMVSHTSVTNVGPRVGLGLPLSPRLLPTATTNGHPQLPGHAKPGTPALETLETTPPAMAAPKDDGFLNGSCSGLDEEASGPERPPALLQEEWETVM

For `Cc1cc(Cl)ccc1OCCCC(=O)NO`, in experiment [1], the outcome was inactive. The Potency entry in experiment [2] and in experiment [11] was “inactive” each time. For the same compound, the Potency in experiment [3] is 5.23 µM (active); in [4], 9.35 µM (active); in experiment [5], 2.96 µM (active); in experiment [6] it was 2.09 µM (active); in experiment [7] it was 11.8 µM (active); in experiment [8] it was 19.2 µM (active). Besides, the Potency was 4.18 µM (active) in [9], 2.64 µM (active) in experiment [10], 18.7 µM (active) in experiment [12] and 7.43 µM (active) in experiment [13].
With `CN1C(C(=O)Nc2ccccn2)=C(O)c2sccc2S1(=O)=O`, the Potency entry in [3], in experiment [4], in experiment [14], in experiment [5], in [6] and in experiment [15] was “inactive” each time. Also, the Potency entry in experiment [16], in [17], in experiment [7], in [8], in [9] and in experiment [10] was “inactive” throughout. Besides, the Potency entry in experiment [11], in experiment [18], in [19] and in [12] was “inactive” each time.
As for `CN(c1nccc(=O)[nH]1)C1CCN(c2nc3ccccc3n2Cc2ccc(F)cc2)CC1`, the Potency result in experiment [3], in experiment [4], in experiment [14], in [5], in [15] and in [16] was “inactive” each time. Further, the Potency result in experiment [17], in experiment [7], in [8], in experiment [11], in [18] and in experiment [12] was “inactive” in each case. In addition, the Potency entry in [13] is “inactive”. In addition, the Potency in experiment [6] was 2.64 µM (active).
Regarding `Nc1nc(N)c(N=O)c(OCC2CCCCC2)n1`, the Potency entry in experiment [2] was “inactive”. Also, the compound was classed as inactive in experiment [20]. Also, the Potency in experiment [5] is 7.43 µM (active); in experiment [6], 3.32 µM (active); in experiment [7], 18.7 µM (active); in [9] it was 18.7 µM (active); in experiment [18], 18.7 µM (active); in experiment [19] it was 15.3 µM (active).
In the case of `Oc1ccc(OCc2ccccc2)cc1`, the Potency entry in experiment [3], in experiment [4], in experiment [14], in experiment [5], in experiment [6] and in experiment [15] was “inactive” throughout. The Potency result in [16], in [7], in experiment [8], in experiment [9], in experiment [10] and in experiment [11] was “inactive” each time. The Potency result in [18], in [19] and in [12] was “inactive” throughout.
Regarding `CCN(CC)CCOc1ccc(Nc2ncc3cc(-c4c(Cl)cccc4Cl)c(=O)n(C)c3n2)cc1`, in experiment [2], the Potency result is “inactive”. Also, the Potency in experiment [3] was 6.58 µM (active); in experiment [4], 0.187 µM (active); in experiment [14], 0.418 µM (active); in experiment [5], 0.118 µM (active); in [6] it was 0.105 µM (active); in experiment [15] it was 6.11 µM (active). Also, the Potency in experiment [16] is 1.48 µM (active); in [7] it was 0.296 µM (active); in [8] it was 0.242 µM (active); in experiment [9] it was 3.72 µM (active); in experiment [10], 1.05 µM (active); in experiment [11] it was 19.3 µM (active). For the same compound, the figures for the Potency in [18], in [19] and in experiment [12] were 0.372 µM (active), 0.122 µM (active) and 0.743 µM (active), respectively.
Regarding `Cc1nc2n(c(=O)c1CCN1CCC(c3noc4cc(F)ccc34)CC1)CCCC2`, the Potency result in experiment [3], in experiment [4], in experiment [14], in [5], in [6] and in [15] was “inactive” throughout. Further, the Potency result in [16], in [17], in experiment [7], in [8], in experiment [9] and in [10] was “inactive” each time. Further, the Potency entry in experiment [11], in [18], in [19], in [12] and in [13] was “inactive” in each case.

The values above are taken from PubChem BioAssay (NCATS).
